About 79,000 compounds went through this panel and 15% of them were active in at least one assay; those are over-represented in the sample as a whole. Rule as the data show it: active = growth inhibition above about 70%; inactive = the rest.
What was measured:
[1] = NCI Yeast Anticancer Drug Screen. Data for the rad50 strain (AID 155);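 also: 0% = growth of vehicle-only cultures of the same strain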; settings: S. cerevisiae rad50 strain growth inhibition; at 50.0 µM; stronger effect = higher value
In short: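 Growth of the mutant yeast was measured after compound exposure and referenced to vehicle-treated cultures.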

[2] = NCI Yeast Anticancer Drug Screen. Data for the mec2-1 strain (AID 157); settings: S. cerevisiae mec2-1 strain, at 50.0 µM, stronger effect = higher value
In short: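 Using mec2-1 yeast: add compound, measure growth, express inhibition versus vehicle-treated cultures.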

[3] = NCI Yeast Anticancer Drug Screen. Data for the sgs1 mgt1 strain (AID 161);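 also: 0% = growth of cultures given vehicle only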; settings: S. cerevisiae sgs1 mgt1 strain, at 50.0 µM, stronger effect = higher value
In short: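 Percent growth inhibition was derived by comparing compound-exposed mutant yeast with vehicle-exposed cultures. The strain carries alterations in DNA damage repair.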

[4] = NCI Yeast Anticancer Drug Screen. Data for the cln2 rad14 strain (AID 165);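 also: 0% = growth equal to vehicle treated cultures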; settings: S. cerevisiae cln2 rad14 strain, at 50.0 µM, stronger effect = higher value
In short: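 Yeast strain cln2 rad14, bearing defects in cell cycle control and DNA repair, serves as the test system; values reflect growth inhibition compared with vehicle.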

[5] = NCI Yeast Anticancer Drug Screen. Data for the bub3 strain (AID 167); settings: S. cerevisiae bub3 mutant strain, at 50.0 µM, stronger effect = higher value
In short: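 Whole-cell yeast assay. The mutant strain was incubated with compounds, and growth inhibition was determined by comparison with vehicle-treated cells.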

[6] = NCI Yeast Anticancer Drug Screen. Data for the mlh1 rad18 strain (AID 175); settings: S. cerevisiae mlh1 rad18 strain growth inhibition; at 50.0 µM; stronger effect = higher value
In short: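 Steps: expose repair-defective yeast to compound; measure growth; express inhibition against vehicle-treated controls.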

Measured: growth inhibition

Cn1c(=O)c2c(nc(NN)n2C)n(C)c1=O
inactive: [1] 1.15% | [2] -10.8% | [3] -2.65% | [4] -25% | [5] 10.9% | [6] 4.7%

Clc1ccc(C=NC23CC4CC(CC(C4)C2)C3)cc1Cl
inactive: [1] -19.1% | [2] -24.1% | [3] -16.2% | [4] 17.6% | [5] 7.55% | [6] 12%

Cc1ccc(S(=O)(=O)c2scc(-c3ccccc3)c2C)cc1
inactive: [1] -47.2% | [2] -57.8% | [3] -31.1% | [4] -8.7% | [5] -17.9% | [6] -13.2%

O=[N+]([O-])c1ccccc1S(=O)(=O)N1CCCc2cc(Cl)ccc21
inactive: [1] -3% | [2] 4.15% | [3] 9.45% | [4] -12% | [5] 20.6% | [6] 13.4%

Cc1ccc2[nH]c(-c3ccccc3)cc2c1
inactive: [1] -1.85% | [2] -21.6% | [3] -10.6% | [4] -27.8% | [5] -8.15% | [6] -9.8%

Oc1ccc(CCC2CCNCC2)cc1
inactive: [1] 7.75% | [2] 23.4% | [3] 7.7% | [4] -27.2% | [5] -11.1% | [6] -30.1%

COc1cc2c(cc1OC)C(Cl)C(c1ccc(Cl)c(Cl)c1)=C2Cl (stereo unspecified)
inactive: [1] -0.65% | [2] 14.2% | [3] -4.6% | [4] -0.25% | [5] -4.15% | [6] -5.05%

CCN(CC)CCOc1ccc(/C(C#N)=C/c2ccc(OCCN3CCCCC3)cc2)cc1
inactive: [1] 35% | [2] 20.9% | [3] 57.3% | [4] 64.9% | [5] 26.2% | [6] 33.5%

Oc1ccc(Cl)cc1-c1cc(-c2ccccc2)nc(=S)[nH]1
inactive: [1] -12.7% | [2] -34.8% | [3] -17.6% | [4] -0.2% | [5] -1.3% | [6] -3.6%

CC1C2CC(CC2(C)O)C1(C)C (stereo unspecified)
inactive: [1] 8.45% | [2] -3.1% | [3] 3.35% | [4] 9.05% | [5] -3.3% | [6] -7.35%

N#CC(=C1c2ccccc2-c2ccccc21)c1ccccc1
inactive: [1] -14.2% | [2] 7.1% | [3] -2.35% | [4] -2.65% | [5] 2.75% | [6] -20.5%

COC(=O)C1(CCC(C)=O)CCC(C)C1=O (stereo unspecified)
inactive: [1] 2.55% | [2] -4.5% | [3] 1.2% | [4] 0.2% | [5] -19.6% | [6] -9.8%

BrC1CC1(c1ccccc1)c1ccccc1 (stereo unspecified)
inactive: [1] 0.1% | [2] 0.35% | [3] -3.5% | [4] -6.4% | [5] 3.65% | [6] -0.3%

Cc1ccccc1NC(=O)NN
inactive: [1] -32.1% | [2] -24.1% | [3] -31.4% | [4] 10.8% | [5] -16.6% | [6] -5.35%

Cc1nn(C)c2c1C(=O)N(C)CC(=O)N2C
inactive: [1] -25.1% | [2] -38.9% | [3] -22.9% | [4] -14.2% | [5] -20.8% | [6] -8.25%

CC(=O)NC(Cc1ccccc1)c1ccccc1 (stereo unspecified)
inactive: [1] 17.1% | [2] -8.2% | [3] 11.1% | [4] 12.8% | [5] 21.6% | [6] 10.8%

COc1ccc2cc3[n+](cc2c1O)CCc1cc2c(cc1-3)OCO2
inactive: [1] 6.75% | [2] -22.8% | [3] 19% | [4] 20.6% | [5] 22.2% | [6] 22.9%

CC(=NCc1ccccc1)c1c(C)cc(=O)n(-c2ccccc2)c1O
inactive: [1] -12.8% | [2] -6.45% | [3] -6.15% | [4] -70.5% | [5] -24.8% | [6] -12%

COc1cc(OC)c(N=Nc2c(O)n(C)c(=O)n(C)c2=O)cc1Cl
inactive: [1] 6.45% | [2] -17.8% | [3] 14.6% | [4] 3.85% | [5] 10.6% | [6] 1%

c1ccc(C2=NC3(CCCCC3)N=C2c2ccccc2)cc1
inactive: [1] 27.1% | [2] 12.3% | [3] 6.6% | [4] -32% | [5] 21.2% | [6] 25.1%

C/C(=N/O)c1ccc[cH-]1.[Fe+2].c1cc[cH-]c1
inactive: [1] 20.1% | [2] -5.3% | [3] 0.45% | [4] -0.8% | [5] -8.4% | [6] -11.5%
